Hits are enriched below; roughly 11% of the tested compounds scored in any of these assays.
FLuc inh = Photinus pyralis luciferase inhibition; Potency, µM (titrated, usually from 115 µM), most hits filed as inhibitors; 2.5% of 76,000 active; purified P. pyralis luciferase, luminescence, biochemical; P08659; further: nearly all actives have a fitted effect of over 65% in size
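Purified P. pyralis luciferase (10nM final) in 50mM Tris acetate pH 7.5, 10mM Mg acetate, 0.01% Tween-20, 0.05% BSA with 10uM D-luciferin and 10uM ATP. Compounds titrated qHTS. Luminescence imaged on CCD.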
3T3 cytotox = NIH 3T3 cell cytotoxicity; NIH 3T3 viability, CellTiter-Glo ATP luminescence, 48-72 h; Potency, µM (doses to about 96.7 µM), inactives show top-dose activity change, negative = cytotoxicity, hits mostly inhibitors; 4.3% of 94,000 active; further: nearly all actives have a fitted effect of over 55% in size
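Mouse fibroblast NIH 3T3 cells, 400 per well, received compound via pintool and were incubated for 48 or 72 hr prior to CellTiter-Glo ATP luminescence measurement.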
HEK cytotox = cytotoxic compounds in HEK 293 cells; Potency, µM (titrated, usually from 115 µM), for the others: at the highest dose activity change, negative = cytotoxicity, usual class: inhibitors; AID 1345083; 6.6% of 94,000 active; HEK 293 viability, ATP luminescence (CellTiter-Glo), 48-72 h; further: nearly all actives have a fitted effect of over 60% in size
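qHTS cytotoxicity; HEK 293, 250 cells/well; compound pinned; 48 or 72 hr, 37 degree Celsius, 5% CO2, 95% humidity; CellTiter-Glo, 10 min RT; luminescence (ATP).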
NPR1 antag = antagonists of human natriuretic peptide receptor Npr1. Potency, µM (highest dose often 46.3 µM), for the others: top-dose activity change, negative = inhibition, most hits filed as inhibitors. 1.6% of 76,000 active. P16066. HEK293 hNpr1 GloSensor cGMP, ANP-stimulated luminescence; calls by dose curve; further: nearly all actives have a fitted effect of over 60% in size
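HEK293 cells stably expressing human Npr1 and cGMP GloSensor pGS-40F, loaded 2 h with 2% GloSensor reagent, given compound 30 min at room temperature. Luminescence read before and 20 min after 0.1 nM hNppA.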
Active calls of the source: *; i = inactive; ? = inconclusive; · = no result shown; [ ] = dose if it differs, or a comment. Unless noted, the call rests on the fitted dose curve; in most records, active means well fitted curve in the direction sought with a large enough effect; inconclusive means small, poorly fitted or top-dose-only effect, or another doubt; inactive means no such curve, though single readings can be large; an effect the other way counts as inactive or inconclusive. On the % scale 0 is the no-effect control and ±100 the full control effect; potency means the concentration at half of the fitted maximal effect.

SMILES	FLuc inh	3T3 cytotox	HEK cytotox	NPR1 antag
O=C(CN1C(=O)COc2ccc(C(=O)COc3ccccc3F)cc21)NC1CCCCC1	i	-10.4%	-18.2%	-1.2%
CN1C(=O)CO[C@H](c2ccc(NC(=O)C3CCCC3)cc2)[C@H]1CO	i	3.3%[138 µM]	-4.4%[172 µM]	-0.4%[70.6 µM]
Cc1noc2c(NC3CCN(C)CC3)cc(-c3ccccn3)nc12	i	?	112µM*	-1.0%[70.6 µM]
c1cc(N2CCCCC2)ccc1-c1n[nH]c(C2CCOC2)n1 (stereo unspecified)	6.31µM*	?	-10.6%	-29.2%
Cc1noc2c(-c3cccnc3NC3CCN(C)CC3)cc(-c3ccccc3)nc12	i	31.6µM*	63.1µM*	2.4%[70.6 µM]
COC1C(=O)N(c2cccc(F)c2)C12CCN(S(=O)(=O)Cc1ccccc1)CC2 (stereo unspecified)	i	-16.8%	?	-3.4%
O=C(C1CCCN(C(=O)C2CCCC2)C1)N1CCC(N2Cc3cccn3C2=O)CC1 (stereo unspecified)	·	-21.2%	-4.3%	·
O=C(NCc1ccc(F)cc1)C1CCCN(Cc2cccc(-c3ccc(F)cc3F)c2)C1 (stereo unspecified)	·	44.7µM*	?	·
COc1ccc(Cn2c(=O)c(C(=O)N3CCN(C(=O)Cc4ccc(F)cc4)CC3)nc3cccnc32)cc1	·	-22.8%	?	·
Cn1nc(C(=O)N2CCC(Oc3ccc(-c4noc(C5CC5)n4)cc3)C2)c2ccccc21 (stereo unspecified)	i	?	?	?
O=C1Nc2ccccc2CC12CCCN2Cc1ccc(Cl)cc1 (stereo unspecified)	·	-29.4%	?	·
COc1ccc(-n2cc(CN3CCCN(C)CC3)c(-c3cccc(F)c3)n2)cc1	i	44.7µM*	?	-6.1%
Cc1ccc(-n2c(C3CCN(C(=O)COc4cccc(C)c4)CC3)n[nH]c2=O)cc1	i	?	1.2%	-13.8%
O=C(Nc1cccc(F)c1)N1Cc2[nH]cnc2C[C@H]1c1nc(-c2ccc3c(c2)OCO3)no1	i	?	?	-23.5%
CN(C)Cc1cn([C@H]2CO[C@H]3[C@@H]2OC[C@H]3OC(=O)Nc2ccc(C(C)(C)C)cc2)nn1	70.8µM*	?	?	-1.8%[70.6 µM]
COCCn1ncc(N2CCCC(CC(=O)Nc3ccc(Cl)cc3)C2)cc1=O (stereo unspecified)	i	31.6µM*	?	-11.4%
O=C(NC1CCN(c2cc(-c3ccccc3)[nH]n2)CC1)c1ccc2ccccc2n1	i	28.2µM*	50.1µM*	-24.4%
CN(C(=O)c1ccc(F)cc1)C1CCCc2ccccc21 (stereo unspecified)	?	?	100µM*	-1.4%[70.6 µM]
C1CCC(COCCc2noc(C3CCCNC3)n2)C1 (stereo unspecified)	i	1.5%	-18.2%	-3.6%
O=C(NCc1ccccc1F)c1cn2cc(-c3ccccc3)sc2n1	·	i	i	·
Cc1cccc(OCC(=O)c2ccc3c(c2)N(CC(=O)N(C)Cc2ccccc2)C(=O)CO3)c1	i	?	22.4µM*	-0.6%
COc1ccc(C(=O)Nc2ccc3c(c2)CN(C(C)c2ccc(F)cc2)C(=O)CO3)cc1OC (stereo unspecified)	i	?	?	-15.9%
O=C(Cc1ccccc1)N1CCC(c2noc(COc3ccc(F)cc3)n2)CC1	·	?	44.7µM*	·
Cc1cc(F)ccc1-c1cccc(COc2cnc3c(ccn3CC(=O)O)c2)c1	i	-10.2%[138 µM]	?	-1.0%[70.6 µM]
COc1cccc(CNC2(Cc3cc(COc4ccccc4)on3)COC2)c1	i	-7.2%[138 µM]	-18.0%[172 µM]	6.8%[70.6 µM]
SMILES	FLuc inh	3T3 cytotox	HEK cytotox	NPR1 antag
O=C(NC1CCN(Cc2cccc(-c3ccc(F)c(F)c3)c2)CC1)c1ccc(F)cc1	·	39.8µM*	39.8µM*	·
Cn1ncc2c(C(=O)NCc3cccc(F)c3)cc(-c3ccc(Cl)cc3)nc21	·	?	44.7µM*	·
O=C(Cc1ccc(F)cc1)N1CCCC(C(=O)N2CCC(c3nc4ncccc4[nH]3)CC2)C1 (stereo unspecified)	·	-24.2%	-25.5%	·
COC(=O)[C@@H]1Cc2ncn(Cc3ccc(Cl)cc3)c2CN1CCCc1ccccc1	i	-95.2%[138 µM]	25.1µM*	?
CSc1ccc(-c2cccc(CN3CCC(NC(=O)c4ccccc4C)CC3)c2)cc1	·	-22.6%	-35.4%	·
COc1ccccc1-c1ccc(CN2CCCCC2C(=O)NCCc2ccccc2)cc1 (stereo unspecified)	·	39.8µM*	39.8µM*	·
CCCN(C)c1nccnc1OC1CCN(C(=O)c2ccn[nH]2)C1 (stereo unspecified)	22.4µM*	-28.0%	?	-2.8%
O=C(C1CC1)N1CCC(CCOc2ccccc2)C1 (stereo unspecified)	·	-25.3%	-34.7%	·
